Among the data in PubChem BioAssay AID504715 (Sanford-Burnham Center for Chemical Genomics, 2011) are inhibition values, retold here.

This is one part of the list. Active and inactive are the calls of the source.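 The calls were made as follows: active = compounds giving 40% or more inhibition at 20 µM in any one of the three replicates; inactive = the rest.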

By inhibition is commonly meant the change of the read-out against control, counted positive when it falls.

This experiment deals with Uracil-DNA glycosylase (Escherichia coli (strain K12)) (UniProt P12295). The experiment can be described thus: E. coli UDG inhibitors, confirmation, counter-screen for APOBEC3G inhibitor project, biochemical, single concentration, fluorescence, FAM/TAMRA oligo (AID 504715).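 Also: plate controls were DMSO wells with UDG and oligo for no effect and DMSO wells lacking both for full effect; inhibitors lower the FAM signal released by uracil excision and alkaline cleavage.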 Conditions: UDG counterscreen, at 20 µM, hits give high values. A general note: A counterscreen serves to expose hits that act by an unwanted route or on another target.
Uracil-DNA glycosylase (Escherichia coli (strain K12)), sequence (P12295 whole entry, looked up): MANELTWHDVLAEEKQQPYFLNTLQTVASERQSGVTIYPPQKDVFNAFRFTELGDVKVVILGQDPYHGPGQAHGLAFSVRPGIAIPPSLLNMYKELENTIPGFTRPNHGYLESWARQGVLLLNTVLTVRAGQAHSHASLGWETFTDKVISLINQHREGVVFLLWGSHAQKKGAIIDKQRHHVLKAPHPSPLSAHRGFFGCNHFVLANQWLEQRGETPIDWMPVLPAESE
Consider `COc1cccc(C(=O)CC(=O)C(=O)Nc2ccc([N+](=O)[O-])cc2C)c1`, for which the inhibition is 3.46% (inactive). For `CC1=C/C(=N\OS(=O)(=O)c2ccccc2)C=CC1=O`, the inhibition was 1.47% (inactive). Consider `CCOC(=O)c1sc(=S)n2c1[nH]c(=O)c1ccc(C(=O)OC)cc12`, for which the inhibition is 1.35% (inactive). Next, `Cc1cc(C)c2c(-c3ccc(F)cc3)c(C#N)c(=O)n(C)c2n1`: -3.68% (inactive); `Cc1cc(-c2n[nH]c(=S)n2-c2ccc(C)c(C)c2)no1`: -3.59% (inactive); `Fc1ccccc1/C=N/n1c(-c2cccnc2)n[nH]c1=S`: 0.6% (inactive). Next, `Cc1ccc(C(=O)c2c(NC(=O)c3ccccc3)sc(C)c2C)cc1`: 2.57% (inactive). On to `S=c1[nH]nc(-c2ccco2)n1/N=C/c1ccccc1`, for which the inhibition was -2.84% (inactive). As to `S=c1[nH]nc(-c2ccncc2)n1/N=C/c1ccccc1Cl`, the inhibition is -3.82% (inactive). The same measure for `CCc1c(C)[nH]c(=S)c(C#N)c1C`: -0.5% (inactive); for `Cc1noc(C)c1CSc1nc2cc(S(=O)(=O)N3CCOCC3)ccc2o1`: 1.21% (inactive); for `O=C1CC(Sc2ncn[nH]2)C(=O)N1c1ccccc1` (stereo unspecified): -0.97% (inactive). Next, `COc1ccc(N2C(=O)CC(Sc3n[nH]c(-c4ccc(C)cc4)n3)C2=O)cc1` (stereo unspecified): -1.53% (inactive). Regarding `COc1ccc(OCc2nnc3n2N=C(c2ccccc2)C(CC(=O)O)S3)cc1` (stereo unspecified), the inhibition was -3.19% (inactive). Take `CC(C)(C)c1nnc(NC(=O)C2c3ccccc3Oc3ccccc32)s1`: the inhibition is -3.35% (inactive).

Regarding `S=c1[nH]nc(-c2ccc(Cl)cc2)n1CC1CCCO1` (stereo unspecified), the inhibition is 2.84% (inactive).
